In PubChem BioAssay (EPA / NIEHS):
Activity calls are given as the source filed them. The calls were made as follows: active = hit-call score of the fitted dose curve at least 0.9, where 1 is the maximum; inactive = score below 0.9.

Read-out: Forkhead box O3 (FOXO3), FOXO3 (gene 2309)
Test: LTEA_HepaRG_FOXO3: Life Technologies and Expression Analysis (LTEA) Assay for Forkhead box O3 (FOXO3) using HepaRG (AID 2283459)
Settings: mRNA level, 48 h; actives raise or lower the signal
Description: LTEA_HepaRG is a cell based, multiplexed-readout assay that uses HepaRG, a human liver cell line, with measurements taken at 48 hours after chemical dosing on a 96-well plate.LTEA_HepaRG_FOXO3 is one of 102 assay component(s) measured in the LTEA HepaRG cell culture assay. It is a marker of Cell proliferation, survival, death.Data from the assay component LTEA_HepaRG_FOXO3 was analyzed into 1 endpoint. This assay endpoint, LTEA_HepaRG_FOXO3, was analyzed with bidirectional fitting relative to DMSO as the negative control and baseline of activity. Using a type of inducible reporter, measures of mRNA induction for gain or loss-of-signal activity can be used to understand regulation of transcription factor activity. To generalize the intended target to other relatable targets, this assay endpoint is annotated to the dna binding intended target family, where the subfamily is forkhead box protein.
A total of 1060 chemcials from the ToxCast library were tested in eight-point concentration-response experiments. Cell culture and cytotoxicity assays were conducted at Thermo Fisher Scientific's Custom Services facility (Madison, WI). A single lot of human HepaRG cells (Thermo Fisher Scientific, Frederick, MD) was used for the cell culture experiments. 96-well format collagen type I coated plates of human HepaRG cells were prepared using established methods. Briefly, cryopreserved HepaRG cells were thawed, plated at a density of approximately 100,000 cells/well in HepaRG Thaw, Plate, and General Purpose media (HPRG770, Thermo Fisher Scientific), and incubated for 48 hours. 0.5% DMSO was selected as vehicle control to balance the requisite need of DMSO in HepaRG cultures to maintain differentiation (for example, baseline metabolism, proportions of hepatocytes vs. cholangiocytes), while enabling further hepatic receptor pathway activation (for example, PXR and CAR) in response to chemical exposure. 48 hours after plating, the culture medium was replaced with HepaRG Serum-Free Incudtion Media. Cells were exposed to each test chemical in duplicate and maintained in CO2 incubators for another 48 hours. Chemical plates were thawed to room temperature and 200x concentrations of treatment groups were prepared. 8-point conentration-reponse curves were made with the highest exposure at 100 uM, followed by half-log dilutions, all in 0.5% DMSO. Each test plate contained variouse controls, induction positive controls (1mM phenobarbital), cytotoxicity positive controls ([…] aflatoxin B1), vehicle controls (0.5% DMSO), and total lysis controls (0.5% DMSO). Cell morphology images were taken using an Essen IncuCyte FLR automated microscope, with six 96-well plates imaged in about 24 minutes. Images were captured and exported and JPEG files. Spent culture media was transfered to black-well plates for the LDH assay, and remaining media was sorted at -80 C for later use. Cells were treated with RLT buffer and frozen until shipped for gene expression analysis. Total RNA was isolated from the cell suspension in 75 uL of Buffer RLT (Qiagen, Germantown, MD 20874) by Quintiles/Expression Analysis (Durham, NC) using a custom isolation procedure. Total RNA from each plate well was transferred to a preamplification plate. Fluidigm's 96.96 Dynamic ArrayTM (Fluidigm, Amsterdam, the Netherlands) technology was used for gene expression analyses by quantitative reverse transcription polymerase chain reaction (qRT-PCR, performed by Quintiles/Expression Analysis, Durham, NC)89. Standard TaqManTM Assays (Applied Biosystems/ThermoFisher Scientific, Foster City, CA) were used to assess the expression of 93 genes selected based on their selectivity and sensitivity to important hepatic receptors known to be modulated by environmental chemicals; importance in human hepatocyte functionality; and hepatotoxicity. […]

Row | SMILES | outcome
1 | ClC(Cl)c1ccccc1 | inactive
2 | c1ccc(OP(Oc2ccccc2)Oc2ccccc2)cc1 | inactive
3 | CCOP(=S)(Oc1ccc([N+](=O)[O-])cc1)c1ccccc1 (stereo not given) | inactive
4 | Cc1ccc(O)cc1C | inactive
5 | CCCCN(CCCC)N=O | inactive
6 | CC(Cc1ccc(OCC(=O)O)cc1)NCC(O)c1csc(C(F)(F)F)n1 (stereo not given) | inactive
7 | CCC(C)(C)c1ccc(O)cc1 | inactive
8 | ClC(Cl)(Cl)c1ccccc1 | inactive
9 | O=P1(N(CCCl)CCCl)NCCCO1 (stereo not given) | inactive
10 | O=[N+]([O-])c1ccc(Cl)c(Cl)c1 | inactive
11 | Nc1ccc(Cl)cc1 | inactive
12 | CCNc1nc(Cl)nc(NC(C)(C)C)n1 | inactive
13 | CCCCCCCc1ccc(O)cc1 | inactive
14 | O=C(O)C1C(C(=O)O)C2(Cl)C(Cl)=C(Cl)C1(Cl)C2(Cl)Cl (stereo not given) | inactive
15 | [N-]=[N+]=[N-] | inactive
16 | O=C(O)C(Cl)Cl | inactive
17 | CC(Cl)(Cl)C(=O)O | inactive
18 | COCCOCCO | inactive
19 | CC(C)(C)c1ccc(O)cc1 | inactive
20 | CCN(CC)c1ccccc1 | inactive

Row | SMILES | outcome
21 | CCOS(=O)(=O)OCC | inactive
22 | O=[N+]([O-])c1ccccc1 | inactive
23 | CCCN(CCC)c1c([N+](=O)[O-])cc(C(C)C)cc1[N+](=O)[O-] | inactive
24 | CCC1(c2ccccc2)C(=O)N=C(O)NC1=O (stereo not given) | inactive
25 | CCOP(=S)(OCC)SCSCC | inactive
26 | CSC(C)(C)C=NO | inactive
27 | ClC1=C(Cl)C2(Cl)C3C(Cl)C(Cl)CC3C1(Cl)C2(Cl)Cl (stereo not given) | inactive
28 | c1cc2c3c(cccc3c1)CC2 | inactive
29 | CCOC(=O)c1ccccc1C(=O)OCC | inactive
30 | Cc1ccc(N)cc1N | inactive
31 | OCC1CO1 (stereo not given) | inactive
32 | Nc1cc2c3c(c1)C(c1ccccc1)=N[C@@H](NC(=O)c1cccnc1)C(=O)N3CC2 | inactive
33 | O=P(Oc1ccccc1)(Oc1ccccc1)Oc1ccccc1 | inactive
34 | Cc1ccc([N+](=O)[O-])cc1C | inactive
35 | CCCCN(CCCC)SN(C)C(=O)Oc1cccc2c1OC(C)(C)C2 | inactive
36 | CCOc1ccc(C(C)(C)COCc2cccc(Oc3ccccc3)c2)cc1 | inactive
37 | c1ccc2c(c1)Nc1ccccc1S2 | inactive
38 | Nc1ccc2ccccc2c1 | inactive
39 | CCCCc1ccccc1 | inactive
40 | Cc1cccc(N)c1 | inactive
